MLL AF4-AF9 inh: MLL-AF4/AF9 protein interaction inhibition; P42568; AlphaScreen, biotin-AF4 peptide binding to FLAG-AF9; inhibition, % at 10 µM; hit rate 0.47% among 350,000; AID 651704;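 active means every replicate reaching a set inhibition limit, whatever the replicate mean, cut at about 25% in these data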;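 further: 0% = plate neutral control median and 100% = total signal loss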
RAD54 branch: inhibitors of human RAD54 branch migration | Q92698 | RAD54 Holliday junction branch migration, FAM/BHQ fluorescence | inhibition, % at 10.4 µM | hit rate 0.14% among 360,000;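 active means mean normalized replicate activity at least 40 and at least half of replicates scoring 40 or more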;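 further: 0% = median of neutral control wells and 100% = median of positive control wells; inhibitors cause a drop in the FAM fluorescence signal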
RAD52 anneal inh: RAD52 (human) annealing inhibition; recombinant RAD52 DNA annealing, FRET fluorescence; inhibition, % at 18.7 µM; hit rate 0.46% among 360,000; AID 651710;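 active means every replicate showing at least 50% inhibition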
Glyco luc inh: N-linked glycosylation inhibition; D54 ERlucT glycosylation luciferase reporter, 24 h; percent of 100 nM tunicamycin response; reporter increase, % at 12.5 µM; hit rate 0.23% among 360,000;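 active means mean luciferase reporter signal, scaled so untreated is 0 and the glycosylation-blocking control 100, at or above a set limit in every replicate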;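 further: luciferase carries N-glycosylation sites so blocking glycosylation raises the light; 0% = median of neutral control wells and 100% = median of 100 nM tunicamycin wells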
Casp6 inh: blocks human caspase-6 cleavage activity; purified caspase-6, Z-VEID-R110 cleavage fluorescence; P55212; AID 686996; inhibition, % at 12.5 µM; hit rate 0.53% among 350,000;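 active means mean inhibition across replicates at least about 35%, with every replicate also reaching that limit, limit read from the data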;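 further: 0% = median of neutral control wells and 100% = no fluorescence left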
Target sequence (P55212 24-179 limits assumed): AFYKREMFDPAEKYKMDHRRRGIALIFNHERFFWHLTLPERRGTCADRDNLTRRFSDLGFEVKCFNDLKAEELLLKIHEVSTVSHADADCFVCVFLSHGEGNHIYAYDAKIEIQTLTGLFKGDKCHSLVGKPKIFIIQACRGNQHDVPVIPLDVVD
Target sequence (P55212 194-293 limits assumed): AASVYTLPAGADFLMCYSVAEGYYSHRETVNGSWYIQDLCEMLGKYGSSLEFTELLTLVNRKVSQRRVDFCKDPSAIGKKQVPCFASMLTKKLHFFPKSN
Active calls of the source: *; i = inactive; ? = inconclusive; · = no result shown. Most compounds without a hit are left out; they make up all but 1.2% or so of the library.

SMILES	MLL AF4-AF9 inh	RAD54 branch	RAD52 anneal inh	Glyco luc inh	Casp6 inh
CCOC(=O)c1c(C)c(C(=O)NCc2ccccc2OC)c(C)n1C	·	-6	-12	-1	0
CN(C)CC#Cc1ccc([C@H]2[C@@H](CO)N3CCCCN(CC4CCOCC4)C[C@H]23)cc1	9	-8	62*	·	1
O=C(O)c1cccc(S(=O)(=O)Nc2ccc([N+](=O)[O-])cc2O)c1	-20	0	-13	4	0
CSc1ccccc1NC(=O)Cn1c([N+](=O)[O-])cnc1C	42*	6	-6	2	3
COc1cccc(-c2ccc3c(c2)[C@H]2[C@H](CCN2C(=O)Nc2ccccc2OC)[C@H](CO)N3C)c1	-1	10	51*	·	-1
CCOc1ccc(-n2nnnc2SCC(=O)Nc2cccc(O)c2)cc1	28*	-7	4	-1	2
O=C(c1cccc(S(=O)(=O)N2CCCCCC2)c1)N1CCN(c2ccccc2F)CC1	-21	2	4	-3	48*
CC(=O)Nc1cc(-c2cccc(C(=O)NCCN(C)C)c2)cn2c(-c3ccc(F)c(Cl)c3)cnc12	9	17	41	-4	-58
COc1cc(/C=N/N(C)S(=O)(=O)c2ccc(C)cc2)cc([N+](=O)[O-])c1O	31*	-16	-18	2	5
CCCc1cc(-c2ccc(O)c(OCC)c2)c(C#N)c(N)n1	·	7	·	4	·
O=C(NC1CCCCC1)N[C@@H]1C=C[C@@H](CC(=O)N2CCOCC2)O[C@@H]1CO	38*	-1	2	·	4
CCCNC(=O)N1CC2(CN(CC3CCCCC3)C2)c2c(n(C)c3cc(OC)ccc23)[C@H]1CO	?	·	10	·	0
COCC(=O)N1[C@@H]2CN(C(=O)Nc3ccccc3F)c3ccccc3[C@@H]2[C@@H]1CO	-4	6	4	·	36*
O=C1/C(=C\c2ccco2)SC(=S)N1C1CCS(=O)(=O)C1 (centres undefined)	12	-10	-69	2	49*
CCN(CC)CCCCN1c2ccccc2Sc2ccccc21	25*	-5	13	0	-17
C[C@H](CO)N1C[C@H](C)[C@H](CN(C)CC2CC2)Oc2cc(/C=C/c3ccccc3)ccc2S1(=O)=O	26*	2	27	·	-2
Cc1cnc(C2OCCO2)c2cccc(N)c12	17	-1	10	5	60*
COc1ccc(/C=N/NC(=O)c2cc(O)c(O)c(O)c2)cc1Cn1cc([N+](=O)[O-])cn1	5	·	-3	3	62*
c1ccc(N2CCCCC2)c(Nc2nc3ccccc3n3cnnc23)c1	2	4	-4	-3	-1
O=C(O)c1ccc(N/N=C/C=C/c2ccc([N+](=O)[O-])o2)cc1	8	-17	-23	1	75*
CCOC(=O)Cn1c(COc2ccccc2OC)[n+](C)c2ccccc21	-1	-2	5	4	4
CO[C@H]1CN(C)C(=O)c2ccc(NC(=O)Nc3cc(Cl)cc(Cl)c3)cc2OC[C@@H](C)NC[C@@H]1C	6	-1	52*	·	0
CCCN(C(=O)c1ccc([N+](=O)[O-])c(C)c1)c1c(N)n(Cc2ccccc2)c(=O)[nH]c1=O	2	4	-13	4	5
O=C(O)CSc1cc(NS(=O)(=O)c2cccc([N+](=O)[O-])c2)c2ccccc2c1O	·	1	-13	8	68*
CC(Nc1nc(-c2ccccc2O)nc2ccccc12)c1ccccc1 (centres undefined)	5	9	-17	29*	1
SMILES	MLL AF4-AF9 inh	RAD54 branch	RAD52 anneal inh	Glyco luc inh	Casp6 inh
O=C(CSc1n[nH]c(C2CCCC2)n1)NC1CCCC1	·	-1	·	1	·
CCCC(=O)N1CC2(CN[C@H](CO)c3c2c2ccc(OC)cc2n3C)C1	-1	·	·	·	·
COC(=O)c1cc(=O)n(-c2ccccc2)c(=Nc2ccccc2)s1	28*	2	-5	22	2
COc1ccc(CN(C)C[C@@H]2Oc3ccc(NC(=O)NC4CCCCC4)cc3C(=O)N([C@@H](C)CO)C[C@H]2C)cc1	0	63*	6	·	-2
C[C@H](CO)N1C[C@H](C)[C@H](CN(C)C(=O)Nc2ccccc2)Oc2ccc(NC(=O)Nc3ccc4c(c3)OCO4)cc2CC1=O	·	0	·	·	·
COc1ccc(CN(C)C[C@@H]2Oc3ccc(NS(=O)(=O)c4cn(C)cn4)cc3CC(=O)N([C@@H](C)CO)C[C@H]2C)cc1	2	10	1	·	-4
C=CCn1c(-c2ccc(OC)cc2)csc1=Nc1c(C)n(C)n(-c2ccccc2)c1=O	·	9	·	-1	·
CCCN1[C@@H]2Cn3c(ccc(-c4cccc(F)c4)c3=O)[C@H]1[C@@H](C(=O)N(C)C)[C@@H]2CO	0	·	-2	·	1
CCC(=O)N1[C@H](CO)[C@@H](c2ccccc2)C12CN(Cc1cc(F)ccc1F)C2	0	·	-42	·	2
C[C@H](CO)N1C[C@H](C)[C@@H](CN(C)C(=O)Nc2ccc(F)cc2)Oc2ccc(NC(=O)C3CC3)cc2CC1=O	-2	3	11	·	0
C[C@H]1CN([C@@H](C)CO)S(=O)(=O)c2ccc(C3=CCCC3)cc2O[C@H]1CN(C)S(=O)(=O)c1cn(C)cn1	-1	-3	-7	·	2
O=[N+]([O-])c1ccc(/C=N\N2CCN(Cc3ccccc3Cl)CC2)cc1	1	-6	-55	1	0
CCCCn1c(NC(=O)c2ccccc2Cl)c(C#N)c2nc3ccccc3nc21	·	7	·	1	·
O=C(Nc1ccn(CCCN2CCN(c3ccccc3)CC2)c(=O)n1)OCc1ccccc1	7	4	3	-5	-5
CC(C)Nc1ccc(C(CC(N)=O)NC(=O)Cc2ccc(Cl)cc2)cc1[N+](=O)[O-] (centres undefined)	1	-10	-136	41*	-4
COc1ccc(C(=O)NC2CCCCCC2)cc1S(=O)(=O)N1CCCc2ccccc21	·	1	·	-6	·
CCN(CC)c1ccc(/C=N/N2CCN(Cc3ccccc3Cl)CC2)cc1	26*	11	0	-2	-1
Cc1ccc(C)c(S(=O)(=O)Nc2cc(SCC(=O)O)c(O)c3ccccc23)c1	·	·	·	0	·
CC(C)NC(=O)NCC[C@@H]1CC[C@H](NC(=O)Nc2ccccc2)[C@H](CO)O1	0	-8	-5	·	-3
O=C(Oc1ccc(Nc2ncnc3ccccc23)cc1)c1cccnc1	-4	-6	1	-1	38*
C[C@@H]1CCCCO[C@H](CN(C)S(=O)(=O)c2ccccc2)[C@@H](C)CN([C@@H](C)CO)C(=O)c2cc(NC(=O)Nc3ccc(F)cc3)ccc2O1	3	6	19	·	-3
O=C(C[C@H]1C=C[C@H](NC(=O)c2ccccc2)[C@H](CO)O1)NCCc1ccncc1	-1	8	1	·	41*
CN1C(=O)c2cc(NC(=O)c3cccc(F)c3)ccc2OC[C@@H]2O[C@@H](CC(=O)N3CCc4ccccc4C3)CC[C@H]21	0	0	6	·	56*
